Values joined by “and” are separate entries in the source; they are usually repeats but may differ in a detail not shown here. Equal entries are not always repeated. Compounds without any hit were thinned out: in the full panel of roughly 79,000, 15% have a hit. Where a structure was tested more than once in an assay, its records may differ in their call. Active and inactive are the calls of the source. Rule as the data show it: active = growth inhibition above about 70%; inactive = the rest.
Test: NCI Yeast Anticancer Drug Screen. Data for the rad50 strain (AID 155);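 also: 0% = growth of vehicle-only cultures of the same strain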
Settings: S. cerevisiae rad50 strain growth inhibition, stronger effect = higher value
Method: Growth inhibition of yeast strains with defined genetic alterations is measured as a screen for potential anti-cancer activity. Selected strains with alterations in DNA damage repair or cell cycle control were exposed to compounds and growth inhibition was measured relative to vehicle treated controls. The strain used in this assay is rad50

[1] = at 5.0 µM (retest, dose inferred, filed as 0.5)
[2] = at 50.0 µM (retest, dose inferred, filed as 5.0)

For `CCN(CC)C(=S)Sc1nc2ccccc2s1`, the growth inhibition [1] was -3% (inactive), the growth inhibition [2] was 88% (active) and the growth inhibition (at 50.0 µM) was 34.2% (inactive).
With `CC(=O)Nc1nc([N+](=O)[O-])c(C(C)C)s1` the growth inhibition [1] was 4% (inactive), the growth inhibition [2] was 1% (inactive) and the growth inhibition (at 50.0 µM) was 10.1% (inactive).
With `NNc1ccc2ccccc2c1` the growth inhibition [1] was 28% (inactive), the growth inhibition [2] was 86% (active) and the growth inhibition (at 50.0 µM) was 97.2% (active) and 22.5% (inactive).
In the case of `Nc1ncnc2c(C3OC(CO)C(O)C3O)scc12` (configuration not stated), the growth inhibition [1] was 12% (inactive), the growth inhibition [2] was 36% (inactive) and the growth inhibition (at 50.0 µM) was 15.8% (inactive).
For `Cc1cc2c(C(C)C)c(O)c(O)c(C=Nc3ccccc3S)c2c(O)c1-c1c(C)cc2c(C(C)C)c(O)c(O)c(C=Nc3ccccc3S)c2c1O`, the growth inhibition [1] was -3% (inactive), the growth inhibition [2] was 53% (inactive) and the growth inhibition (at 50.0 µM) was 36.2% (inactive).
For `COc1cccc2c1C(=O)c1c(O)c3c(c(O)c1C2=O)C[C@@](O)(C(=O)CO)C[C@@H]3OC1CC(N)C(O)C(C)O1` (some centres not stated), the growth inhibition [1] was 91% (active) and 50% (inactive) and -5% (inactive), the growth inhibition [2] was 99% (active) and 94% (active) and 0% (inactive) and the growth inhibition (at 50.0 µM) was 92.2% (active) and 94.8% (active) and 20.2% (inactive).
With `C[N+]1(Cc2ccc(Cl)c(Cl)c2)CCCC1C1CCCN(Cc2ccc(Cl)c(Cl)c2)C1` (configuration not stated) the growth inhibition [1] was -4% (inactive), the growth inhibition [2] was 51% (inactive) and the growth inhibition (at 50.0 µM) was 6.55% (inactive) and -11.7% (inactive).
In the case of `O=C(Nc1cc(-c2ccccc2)[nH]n1)c1ccccc1F`, the growth inhibition [1] was 41% (inactive), the growth inhibition [2] was 59% (inactive) and the growth inhibition (at 50.0 µM) was 88.1% (active).
In the case of `CCOC(=O)C(C(=O)c1ccccc1)C(=O)c1ccccc1`, the growth inhibition [1] was 29% (inactive), the growth inhibition [2] was 85% (active) and the growth inhibition (at 50.0 µM) was -24.3% (inactive) and 90.8% (active).
With `NC(CC(=O)O)C(=O)O` (configuration not stated) the growth inhibition [1] was -2% (inactive), the growth inhibition [2] was 2% (inactive) and the growth inhibition (at 50.0 µM) was -21.4% (inactive) and 99.3% (active) and 3.3% (inactive).
With `COc1ccc(C2SC(N)=Nc3c2c(C)nn3C(=O)c2ccc(Cl)cc2)cc1OC` (configuration not stated) the growth inhibition [1] was 6% (inactive), the growth inhibition [2] was 11% (inactive) and the growth inhibition (at 50.0 µM) was -19.2% (inactive).
For `O=[N+]([O-])c1c(Br)cc(Br)c2c1Nc1c(ccc(Cl)c1Cl)S2`, the growth inhibition [1] was 14% (inactive), the growth inhibition [2] was 94% (active) and the growth inhibition (at 50.0 µM) was 96.5% (active).
With `Oc1c(Cl)c(Cl)c(Cl)c2ccccc12` the growth inhibition [1] was 84% (active), the growth inhibition [2] was 95% (active) and the growth inhibition (at 50.0 µM) was 95.5% (active).
In the case of `Fc1ccc2nc3ccccc3nc2c1`, the growth inhibition [1] was 3% (inactive), the growth inhibition [2] was 40% (inactive) and the growth inhibition (at 50.0 µM) was 77.5% (active).
